# Test results as given in PubChem BioAssay (NCI).
# The panel holds about 79,000 compounds, 15% with a hit somewhere; the sample as a whole holds those more often. A number with no mark means an inactive call. The source made the active and inactive calls. Cut-off read from the data, not from the text of the source: active = growth inhibition above about 70%; inactive = the rest.
# Legend:
# [1] = NCI Yeast Anticancer Drug Screen. Data for the rad52 strain (AID 147);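 note: 0% = growth of vehicle-treated control cultures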; conditions: S. cerevisiae rad52 mutant growth inhibition, hits give high values
# Method in brief: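 Here a repair-compromised yeast strain receives each compound; its growth is then quantified and normalised to vehicle-only controls.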
# [2] = NCI Yeast Anticancer Drug Screen. Data for the wt1 strain (AID 149);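 note: 0% = growth of vehicle-treated wt1 cultures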; conditions: S. cerevisiae wt1 strain (SPY 50644) growth inhibition, hits give high values
# Method in brief: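 Measured: growth of wt1 yeast under compound versus vehicle treatment, reported as inhibition.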
# [3] = NCI Yeast Anticancer Drug Screen. Data for the rad50EPP+ strain (AID 151);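 note: 0% = growth of vehicle-treated control cultures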; conditions: S. cerevisiae rad50 mutant strain, hits give high values
# Method in brief: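 Read-out is yeast growth inhibition relative to vehicle; cells used were the rad50EPP+ strain.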
# [4] = NCI Yeast Anticancer Drug Screen. Data for the mgt1 strain (AID 153); conditions: S. cerevisiae mgt1 mutant growth inhibition, hits give high values
# Method in brief: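 Measured: inhibition of mgt1 yeast growth by compound, normalized to vehicle-treated cultures.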
# [5] = NCI Yeast Anticancer Drug Screen. Data for the rad50 strain (AID 155);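 note: 0% = growth of vehicle-only cultures of the same strain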; conditions: S. cerevisiae rad50 strain growth inhibition, hits give high values
# Method in brief: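 Growth of the mutant yeast was measured after compound exposure and referenced to vehicle-treated cultures.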
# [6] = NCI Yeast Anticancer Drug Screen. Data for the mec2-1 strain (AID 157); conditions: S. cerevisiae mec2-1 strain, hits give high values
# Method in brief: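 Using mec2-1 yeast: add compound, measure growth, express inhibition versus vehicle-treated cultures.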
# [7] = NCI Yeast Anticancer Drug Screen. Data for the rad14 strain (AID 159);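 note: 0% = growth of vehicle-treated control cultures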; conditions: S. cerevisiae rad14 strain growth inhibition, hits give high values
# Method in brief: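 Here, inhibition of yeast growth was measured after compound exposure, using a strain with a genetic defect in DNA damage repair and vehicle-treated cultures as the reference.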
# [8] = NCI Yeast Anticancer Drug Screen. Data for the sgs1 mgt1 strain (AID 161);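 note: 0% = growth of cultures given vehicle only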; conditions: S. cerevisiae sgs1 mgt1 strain, hits give high values
# Method in brief: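 Growth of a repair-deficient yeast mutant was monitored after compound treatment and expressed as inhibition relative to vehicle-treated cultures.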
# [9] = NCI Yeast Anticancer Drug Screen. Data for the CLN2oe strain (AID 163);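 note: 0% = growth of vehicle-only control cultures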; conditions: S. cerevisiae CLN2oe strain, hits give high values
# Method in brief: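 Whole-cell yeast growth assay. A strain engineered for altered cell-cycle control received compound, and inhibition relative to vehicle-treated cultures was recorded.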
# [10] = NCI Yeast Anticancer Drug Screen. Data for the cln2 rad14 strain (AID 165);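 note: 0% = growth equal to vehicle treated cultures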; conditions: S. cerevisiae cln2 rad14 strain, hits give high values
# Method in brief: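 Yeast strain cln2 rad14, bearing defects in cell cycle control and DNA repair, serves as the test system; values reflect growth inhibition compared with vehicle.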
# [11] = NCI Yeast Anticancer Drug Screen. Data for the bub3 strain (AID 167); conditions: S. cerevisiae bub3 mutant strain, hits give high values
# Method in brief: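 Whole-cell yeast assay. The mutant strain was incubated with compounds, and growth inhibition was determined by comparison with vehicle-treated cells.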
# [12] = NCI Yeast Anticancer Drug Screen. Data for the wt2 strain (AID 169);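 note: 0% = growth of vehicle-treated yeast cultures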; conditions: S. cerevisiae wt2 strain growth inhibition, hits give high values
# Method in brief: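 Treated yeast vs. vehicle-treated yeast: growth inhibition determined.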
# [13] = NCI Yeast Anticancer Drug Screen. Data for the mlh1 strain (AID 171);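 note: 0% = growth of vehicle-treated control cultures of the same strain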; conditions: S. cerevisiae mlh1 strain growth inhibition, hits give high values
# Method in brief: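 A yeast strain with a defined genetic lesion serves as the test organism. Cultures receive compound or vehicle, and growth is measured.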
# [14] = NCI Yeast Anticancer Drug Screen. Data for the sgs1 strain (AID 173);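 note: 0% = growth of vehicle-only control cultures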; conditions: S. cerevisiae sgs1 mutant, hits give high values
# Method in brief: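 A genetically defined yeast mutant is incubated with the test compound, and its growth is compared to that of the same strain given vehicle.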
# [15] = NCI Yeast Anticancer Drug Screen. Data for the mlh1 rad18 strain (AID 175); conditions: S. cerevisiae mlh1 rad18 strain growth inhibition, hits give high values
# Method in brief: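 Steps: expose repair-defective yeast to compound; measure growth; express inhibition against vehicle-treated controls.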
# [16] = NCI Yeast Anticancer Drug Screen. Data for the rad18 strain (AID 177); conditions: S. cerevisiae rad18 mutant growth inhibition, hits give high values
# Method in brief: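 Measured value is growth inhibition of a yeast strain bearing a DNA repair alteration, referenced to vehicle-treated cells.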
# [17] = at 5.0 µM (retest, dose inferred, filed as 0.5)
# [18] = at 50.0 µM (retest, dose inferred, filed as 5.0)
smiles,measurement,setting,value
O=C1C(Br)=C(c2ccccc2)O/C1=C/C(=O)c1ccc(Br)cc1,growth inhibition,[1]; at 1.2 µM,2%
same,growth inhibition,[1]; at 3.7 µM,6%
same,growth inhibition,[1]; at 11.0 µM,12%
same,growth inhibition,[1]; at 33.0 µM,26%
same,growth inhibition,[1]; at 100.0 µM,75% (active)
same,growth inhibition,[2]; at 1.2 µM,3%
same,growth inhibition,[2]; at 3.7 µM,5%
same,growth inhibition,[2]; at 11.0 µM,10%
same,growth inhibition,[2]; at 33.0 µM,16%
same,growth inhibition,[2]; at 100.0 µM,44%
same,growth inhibition,[3]; at 1.2 µM,9%
same,growth inhibition,[3]; at 3.7 µM,22%
same,growth inhibition,[3]; at 11.0 µM,59%
same,growth inhibition,[3]; at 33.0 µM,84% (active)
same,growth inhibition,[3]; at 100.0 µM,86% (active)
same,growth inhibition,[4]; at 1.2 µM,2%
same,growth inhibition,[4]; at 3.7 µM,5%
same,growth inhibition,[4]; at 11.0 µM,10%
same,growth inhibition,[4]; at 33.0 µM,36%
same,growth inhibition,[4]; at 100.0 µM,88% (active)
same,growth inhibition,[5]; at 1.2 µM,4%
same,growth inhibition,[5]; at 3.7 µM,5%
same,growth inhibition,[5]; [17],-21%
same,growth inhibition,[5]; at 11.0 µM,11%
same,growth inhibition,[5]; at 33.0 µM,18%
same,growth inhibition,[5]; [18],34%
same,growth inhibition,[5]; at 50.0 µM,24.2%
same,growth inhibition,[5]; at 100.0 µM,49%
same,growth inhibition,[6]; at 1.2 µM,-1%
same,growth inhibition,[6]; at 3.7 µM,5%
same,growth inhibition,[6]; [17],-6%
same,growth inhibition,[6]; at 11.0 µM,8%
same,growth inhibition,[6]; at 33.0 µM,20%
same,growth inhibition,[6]; [18],25%
same,growth inhibition,[6]; at 50.0 µM,21.1%
same,growth inhibition,[6]; at 100.0 µM,92% (active)
same,growth inhibition,[7]; at 1.2 µM,3%
same,growth inhibition,[7]; at 3.7 µM,6%
same,growth inhibition,[7]; at 11.0 µM,13%
same,growth inhibition,[7]; at 33.0 µM,28%
same,growth inhibition,[7]; at 100.0 µM,96% (active)
same,growth inhibition,[8]; [17],-7%
same,growth inhibition,[8]; [18],39%
same,growth inhibition,[8]; at 50.0 µM,53.9%
same,growth inhibition,[9]; at 1.2 µM,1%
same,growth inhibition,[9]; at 3.7 µM,1%
same,growth inhibition,[9]; at 11.0 µM,4%
same,growth inhibition,[9]; at 33.0 µM,9%
same,growth inhibition,[9]; at 100.0 µM,18%
same,growth inhibition,[10]; [17],-13%
same,growth inhibition,[10]; [18],12%
same,growth inhibition,[10]; at 50.0 µM,29.7%
same,growth inhibition,[11]; at 1.2 µM,-2%
same,growth inhibition,[11]; at 3.7 µM,-2%
same,growth inhibition,[11]; [17],-16%
same,growth inhibition,[11]; at 11.0 µM,-1%
same,growth inhibition,[11]; at 33.0 µM,6%
same,growth inhibition,[11]; [18],21%
same,growth inhibition,[11]; at 50.0 µM,15.4%
same,growth inhibition,[11]; at 100.0 µM,84% (active)
same,growth inhibition,[12]; at 1.2 µM,1%
same,growth inhibition,[12]; at 3.7 µM,3%
same,growth inhibition,[12]; at 11.0 µM,7%
same,growth inhibition,[12]; at 33.0 µM,31%
same,growth inhibition,[12]; at 100.0 µM,69%
same,growth inhibition,[13]; at 1.2 µM,-2%
same,growth inhibition,[13]; at 3.7 µM,1%
same,growth inhibition,[13]; at 11.0 µM,9%
same,growth inhibition,[13]; at 33.0 µM,20%
same,growth inhibition,[13]; at 100.0 µM,89% (active)
same,growth inhibition,[14]; at 1.2 µM,1%
same,growth inhibition,[14]; at 3.7 µM,5%
same,growth inhibition,[14]; at 11.0 µM,15%
same,growth inhibition,[14]; at 33.0 µM,37%
same,growth inhibition,[14]; at 100.0 µM,94% (active)
same,growth inhibition,[15]; [17],-16%
same,growth inhibition,[15]; [18],62%
same,growth inhibition,[15]; at 50.0 µM,52.6%
same,growth inhibition,[16]; at 1.2 µM,2%
same,growth inhibition,[16]; at 3.7 µM,3%
same,growth inhibition,[16]; at 11.0 µM,13%
same,growth inhibition,[16]; at 33.0 µM,25%
same,growth inhibition,[16]; at 100.0 µM,79% (active)
CN(CCN(C)Cc1ccccc1)Cc1ccccc1,growth inhibition,[1]; at 1.2 µM,-5%
same,growth inhibition,[1]; at 3.7 µM,8%
same,growth inhibition,[1]; at 11.0 µM,-4%
same,growth inhibition,[1]; at 33.0 µM,19%
same,growth inhibition,[1]; at 100.0 µM,2%
same,growth inhibition,[2]; at 1.2 µM,-16%
same,growth inhibition,[2]; at 3.7 µM,-9%
same,growth inhibition,[2]; at 11.0 µM,-12%
same,growth inhibition,[2]; at 33.0 µM,0%
same,growth inhibition,[2]; at 100.0 µM,14%
same,growth inhibition,[3]; at 1.2 µM,-13%
same,growth inhibition,[3]; at 3.7 µM,-3%
same,growth inhibition,[3]; at 11.0 µM,-4%
same,growth inhibition,[3]; at 33.0 µM,-22%
same,growth inhibition,[3]; at 100.0 µM,-40%
same,growth inhibition,[4]; at 1.2 µM,-13%
same,growth inhibition,[4]; at 3.7 µM,-4%
same,growth inhibition,[4]; at 11.0 µM,14%
same,growth inhibition,[4]; at 33.0 µM,11%
same,growth inhibition,[4]; at 100.0 µM,58%
same,growth inhibition,[5]; at 1.2 µM,-18%
same,growth inhibition,[5]; at 3.7 µM,-12%
same,growth inhibition,[5]; [17],40%
same,growth inhibition,[5]; at 11.0 µM,-5%
same,growth inhibition,[5]; at 33.0 µM,9%
same,growth inhibition,[5]; [18],79% (active)
same,growth inhibition,[5]; at 50.0 µM,24.5%
same,growth inhibition,[5]; at 100.0 µM,6%
same,growth inhibition,[6]; at 1.2 µM,-33%
same,growth inhibition,[6]; at 3.7 µM,-19%
same,growth inhibition,[6]; [17],45%
same,growth inhibition,[6]; at 11.0 µM,-25%
same,growth inhibition,[6]; at 33.0 µM,-6%
same,growth inhibition,[6]; [18],81% (active)
same,growth inhibition,[6]; at 50.0 µM,12.9%
same,growth inhibition,[6]; at 100.0 µM,2%
same,growth inhibition,[7]; at 1.2 µM,5%
same,growth inhibition,[7]; at 3.7 µM,18%
same,growth inhibition,[7]; at 11.0 µM,18%
same,growth inhibition,[7]; at 33.0 µM,43%
same,growth inhibition,[7]; at 100.0 µM,68%
same,growth inhibition,[8]; [17],-1%
same,growth inhibition,[8]; [18],57%
same,growth inhibition,[8]; at 50.0 µM,51.3%
same,growth inhibition,[9]; at 1.2 µM,-12%
same,growth inhibition,[9]; at 3.7 µM,-5%
same,growth inhibition,[9]; at 11.0 µM,5%
same,growth inhibition,[9]; at 33.0 µM,18%
same,growth inhibition,[9]; at 100.0 µM,44%
same,growth inhibition,[10]; [17],16%
same,growth inhibition,[10]; [18],38%
same,growth inhibition,[10]; at 50.0 µM,31.1%
same,growth inhibition,[11]; at 1.2 µM,-31%
same,growth inhibition,[11]; at 3.7 µM,-15%
same,growth inhibition,[11]; [17],14%
same,growth inhibition,[11]; at 11.0 µM,-13%
same,growth inhibition,[11]; at 33.0 µM,9%
same,growth inhibition,[11]; [18],39%
same,growth inhibition,[11]; at 50.0 µM,60.5%
same,growth inhibition,[11]; at 100.0 µM,3%
same,growth inhibition,[12]; at 1.2 µM,-17%
same,growth inhibition,[12]; at 3.7 µM,-9%
same,growth inhibition,[12]; at 11.0 µM,2%
same,growth inhibition,[12]; at 33.0 µM,1%
same,growth inhibition,[12]; at 100.0 µM,14%
same,growth inhibition,[13]; at 1.2 µM,8%
same,growth inhibition,[13]; at 3.7 µM,4%
same,growth inhibition,[13]; at 11.0 µM,12%
same,growth inhibition,[13]; at 33.0 µM,23%
same,growth inhibition,[13]; at 100.0 µM,52%
same,growth inhibition,[14]; at 1.2 µM,-6%
same,growth inhibition,[14]; at 3.7 µM,-10%
same,growth inhibition,[14]; at 11.0 µM,-10%
same,growth inhibition,[14]; at 33.0 µM,10%
same,growth inhibition,[14]; at 100.0 µM,30%
same,growth inhibition,[15]; [17],25%
same,growth inhibition,[15]; [18],72% (active)
same,growth inhibition,[15]; at 50.0 µM,32.3%
same,growth inhibition,[16]; at 1.2 µM,-2%
same,growth inhibition,[16]; at 3.7 µM,14%
same,growth inhibition,[16]; at 11.0 µM,17%
same,growth inhibition,[16]; at 33.0 µM,32%
same,growth inhibition,[16]; at 100.0 µM,35%
